Structures can show the parent of a compound that is named as a salt.
Assays:
Test in all cases: cell proliferation relative to vehicle (% of vehicle); higher = less growth inhibition
Details in all cases: 72 h
[1] = tested on: U2932 TK216-resistant clone 2
Method in brief: (§1)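 A targeted inhibitor library of 348 compounds was tested on the ABC-DLBCL line U2932, both parental and two clones made resistant to an ETS-targeting agent by repeated exposure over almost a year. Cells were grown at 37°C and 5% CO2 in medium with 10% FBS, then treated at 500 nM or 50 nM for 72 h. MTT was added for 4 h, stopped with 25% SDS, and absorbance was read on a Cytation 3. Proliferation is reported as percent of proliferating cells relative to vehicle (DMSO).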

[2] = tested on: U2932 TK216-resistant clone 3
Method in brief: as §1

[3] = tested on: U2932 parental
Method in brief: as §1

Compound	cell proliferation ([1]; 50 nM)	cell proliferation ([1]; 500 nM)	cell proliferation ([2]; 50 nM)	cell proliferation ([2]; 500 nM)	cell proliferation ([3]; 50 nM)	cell proliferation ([3]; 500 nM)
Cn1cc(CNCC2CCN(c3ncc(C(=O)NO)cn3)CC2)c2ccccc21	8.61	5.78	11.4	10.2	4.68	0.113
C[C@]12C=CC(=O)C=C1CC[C@@H]1[C@@H]2C(=O)C[C@@]2(C)[C@H]1CC[C@]2(O)C(=O)CO [Prednisone]	95.3	94.8	105	102	97.3	100
COC(=O)Nc1ccc(-c2nc(N3CCOCC3)c3cnn(C4CCN(C(=O)OC)CC4)c3n2)cc1	107	55.1	101	56.4	101	46.9
CCCC(CCC)C(=O)O [Valproic acid sodium salt (Sodium valproate)]	98.2	101	103	94.2	106	97.6
C[C@@H]1C[C@H]2[C@@H]3CCC4=CC(=O)C=C[C@]4(C)[C@@]3(F)[C@@H](O)C[C@]2(C)[C@@]1(O)C(=O)CO [Dexamethasone (DHAP)]	76.1	79	80.9	71.2	77.4	74.2
O=C(/C=C/c1ccc(CN(CCO)CCc2c[nH]c3ccccc23)cc1)NO [LAQ824 (Dacinostat)]	41.2	5.42	48.6	12.4	33.6	0.789
CCCCCCCCCCCCCCCCCCOP(=O)([O-])OC1CC[N+](C)(C)CC1 [Perifosine (KRX-0401)]	98.7	93.4	113	110	96.7	102
FC(F)c1nc2ccccc2n1-c1nc(N2CCOCC2)nc(N2CCOCC2)n1	95.8	42.5	93.6	46	89.9	46.8
COc1ccc(S(=O)(=O)N(CCO)c2ccccc2CN(C)C/C=C/c2ccc(Cl)cc2)cc1 [KN-93 Phosphate]	103	90.8	105	90.1	102	89.6
Oc1cc(O)cc(/C=C/c2ccc(O)c(O)c2)c1 [Piceatannol]	97.8	99.7	97.6	100	98.7	94
O=C(O)CC[C@H]1CC[C@@](c2cc(F)ccc2F)(S(=O)(=O)c2ccc(Cl)cc2)CC1	102	109	105	106	93.5	93.2
O=C(/C=C/c1ccc2ccccc2n1)c1ccncc1	99.7	83.1	102	88.3	98.2	89.1
O=c1ncccn1[C@@H]1O[C@H](CO)[C@@H](O)[C@H]1O [Zebularine]	111	95.5	102	99.9	105	102
CC1(C)CCC(c2ccc(Cl)cc2)=C(CN2CCN(c3ccc(C(=O)NS(=O)(=O)c4ccc(N[C@H](CCN5CCOCC5)CSc5ccccc5)c(S(=O)(=O)C(F)(F)F)c4)cc3)CC2)C1 [ABT-263 (Navitoclax)]	100	62.4	99.4	64.2	91.5	86.6
Nc1nc(F)nc2c1ncn2[C@@H]1O[C@H](CO)[C@@H](O)[C@@H]1O [Fludarabine]	107	97.8	103	96.4	103	97.3
O=C1NC(=O)C(c2ccccc2[N+](=O)[O-])=C1Nc1ccc(O)c(Cl)c1	111	113	110	105	108	101
N=C1NC(=O)/C(=C/c2ccc(O)cc2)S1 [Mirin]	103	94.6	107	102	90.9	97.3
O=C(Nc1ccc(OC(F)(F)F)cc1)c1sccc1NCc1ccnc2ccccc12	105	101	105	109	100	98.9
C[C@]12CCC(=O)C=C1CC[C@@H]1[C@@H]2[C@@H](O)C[C@@]2(C)[C@H]1CC[C@]2(O)C(=O)CO [Hydrocortisone]	95.7	81.2	97.8	85.1	96.1	87.3
CCOC(=O)c1[nH]c2cc(Cl)ccc2c1C(C(=O)NC(C)(C)C)N(C=O)Cc1ccc(Cl)cc1 (stereo not drawn)	106	92.2	103	95.6	97.7	93.4
C/C(=C\C(=O)Nc1ccccc1C(=O)O)c1ccc2ccccc2c1	82.5	98.2	109	100	97.4	102
C=C1/C(=C\C=C2/CCC[C@]3(C)[C@@H]([C@H](C)/C=C/[C@H](C)C(C)C)CC[C@@H]23)C[C@@H](O)C[C@@H]1O [Doxercalciferol]	104	92.2	101	103	105	98.5
CC[C@H](Nc1ncnc2[nH]cnc12)c1nc2cccc(F)c2c(=O)n1-c1ccccc1 [CAL-101 (Idelalisib, GS-1101)]	103	109	97.8	99.3	92.6	96.6
O=C(NCCCNc1nc(Nc2cccc(NC(=O)N3CCCC3)c2)ncc1I)c1cccs1	98.5	98.8	99.5	95.7	97.2	92.1

Compound	cell proliferation ([1]; 50 nM)	cell proliferation ([1]; 500 nM)	cell proliferation ([2]; 50 nM)	cell proliferation ([2]; 500 nM)	cell proliferation ([3]; 50 nM)	cell proliferation ([3]; 500 nM)
CC[C@@](C)(Nc1ccnc(-c2c[nH]c3ncccc23)n1)C(=O)NCC(F)(F)F [Decernotinib (VX-509)]	103	92.4	97.4	105	98.2	98.6
Nc1ncn([C@@H]2O[C@H](CO)[C@@H](O)[C@H]2O)c(=O)n1 [Azacitidine]	103	96.5	103	97.2	99.9	91.8
CCCCc1nc2cc(/C=C/C(=O)NO)ccc2n1CCN(CC)CC [Pracinostat (SB939)]	107	54	89.2	64.4	91.7	50.1
Oc1ccc(Nc2nc(-c3ccc(Cl)cc3)cs2)cc1	109	94.9	111	103	97	95.5
CCCc1ccc(OCC(=O)N(Cc2nc(-c3cccnc3)no2)C(C)C)cc1	107	102	103	101	85.2	97.7
C[C@H](Nc1ncnc2nc[nH]c12)c1cc2cccc(Cl)c2c(=O)n1-c1ccccc1	103	92.2	95.6	94.3	106	108
CC#CC(=O)N1CCC[C@H]1c1nc(-c2ccc(C(=O)Nc3ccccn3)cc2)c2c(N)nccn12	70	64.8	75.8	72.9	77.4	75.6
CS(=O)(=O)c1ccc(C(=O)Nc2ccc(Cl)c(-c3ccccn3)c2)c(Cl)c1 [Vismodegib (GDC-0449)]	106	108	108	113	98.2	103
Cc1nc(C(=O)NCC(=O)O)c(O)c2ccc(Oc3ccccc3)cc12	102	98.6	104	98.5	98.3	95.4
Cc1nc(Nc2ncc(C(=O)Nc3c(C)cccc3Cl)s2)cc(N2CCN(CCO)CC2)n1 [Dasatinib]	74.2	63.7	66.1	52.4	75	60.9
Nc1cccc2c1CN(C1CCC(=O)NC1=O)C2=O (stereo not drawn) [Lenalidomide (CC-5013)]	107	98	102	96	98	99.7
CO[C@H]1C[C@@H]2CC[C@@H](C)[C@@](O)(O2)C(=O)C(=O)N2CCCC[C@H]2C(=O)O[C@H]([C@H](C)C[C@@H]2CC[C@@H](O)[C@H](OC)C2)CC(=O)[C@H](C)/C=C(\C)[C@@H](O)[C@@H](OC)C(=O)[C@H](C)C[C@H](C)/C=C/C=C/C=C/1C [Rapamycin (Sirolimus)]	62.4	62.1	60.3	59.4	58.2	58.9
COc1cc([C@@H]2c3cc4c(cc3[C@@H](O[C@@H]3O[C@@H]5CO[C@@H](C)O[C@H]5[C@H](O)[C@H]3O)[C@H]3COC(=O)[C@H]23)OCO4)cc(OC)c1O [Etoposide]	95.7	53.8	99.3	74.9	93.3	68.8
CCCCCCCCCCCCc1ccc(S(=O)(=O)Nc2nncs2)cc1	102	88.7	102	100	101	100
NC(=O)c1ccc(-c2nc(-c3ccccn3)c(-c3ccc4c(c3)OCO4)[nH]2)cc1	115	109	100	102	101	101
Nc1cc(C(F)(F)F)c(-c2cc(N3CCOCC3)nc(N3CCOCC3)n2)cn1 [BKM120 (NVP-BKM120, Buparlisib)]	112	77.9	96.2	72.4	97.7	78.5
COc1cc2c(Oc3ccc(NC(=O)C4(C(=O)Nc5ccc(F)cc5)CC4)cc3F)ccnc2cc1OCCCN1CCOCC1	101	69.7	98.3	66	92.7	58.9
CCCS(=O)(=O)Nc1ccc(F)c(C(=O)c2c[nH]c3ncc(Cl)cc23)c1F	99.4	97.3	106	106	95.1	95.6
FC(F)(F)c1ccc(/C=C/c2nc(COc3ccc(CCCCn4ccnn4)cc3)co2)cc1 [Mubritinib (TAK 165)]	90.7	61	80.9	63.5	85.6	57.4
Cn1cc(-c2ccc3nnc(C(F)(F)c4ccc5ncccc5c4)n3n2)cn1	102	103	106	113	99.8	99.2
CN(C)C(=N)NC(=N)N [Metformin HCl]	110	102	113	108	99.9	98.9
COc1ccc(C2=N[C@H](c3ccc(Cl)cc3)[C@H](c3ccc(Cl)cc3)N2C(=O)N2CCNC(=O)C2)c(OC(C)C)c1 [Nutlin-3b]	105	96.6	100	107	102	99.6
C#Cc1cccc(Nc2ncnc3cc(OC)c(OCCCCCCC(=O)NO)cc23)c1	93.7	43.4	96.3	52.5	89.5	43.9
C[C@]1(c2nc3c(C(N)=O)cccc3[nH]2)CCCN1 [Veliparib (ABT-888)]	90.3	91.5	98.8	80.8	87	96.6
